Source: PubChem BioAssay (NCI)
Values joined by “and” are separate entries in the source; they are usually repeats but may differ in a detail not shown here. Equal values may be shown once. About 83,000 compounds went through this panel and 20% of them were active in at least one assay; those are over-represented in the sample as a whole.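 48-hour exposure, single concentration, 96-well plates; percent growth endpoint where 0 means no net growth. Active: below 10.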 A number with no mark means an inactive call. Active and inactive are the calls of the source.

tested on: SNB-19 CNS; assay: NCI-60 one-dose screen, 48 h (100 = growth as untreated, 0 = no growth, -100 = all killed); conditions: 10 µM unless noted

Row | SMILES | growth
1 | Cc1ccc(C(=O)Nc2ccc(CN3CCN(C)CC3)c(C(F)(F)F)c2)cc1C#Cc1cnc(N)cc1C#N | 3.23% (active)
2 | COc1cc(/C=C(/c2ccccc2)[N+](=O)[O-])c(OC)c2c1OCO2 | -17.1% (active)
3 | C[C@@H]1CC[C@@H]2[C@@H]1[C@H](OC(=O)/C=C/c1ccccc1)[C@]1(c3ccccc3)C[C@@H](NC(=O)CO)[C@@]2(C)O1 | 96.2%
4 | Nc1ccc(-c2nc3ccc4[nH]ncc4c3c3c2CCCC3)cc1F | 41.9%
5 | C=C1CCC2C3(C)COC(c4ccc(NC(C)=O)cc4)OC3CCC2(C)C1C/C=C1/C(=O)OCC1O (configuration not stated) | 83.6%
6 | Cc1c(C(C)(C)O)cn2ncnc(Oc3ccc(NC(=O)Nc4ccc(Cl)c(C(F)(F)F)c4)cc3)c12 | 30.8%
7 | Cc1ccccc1SSc1ccccc1C | 84.2%
8 | O=C(CC1(O)C(=O)Nc2ccc(Br)cc21)c1ccc(Cl)cc1 (configuration not stated) | 107%
9 | O/N=C(/c1ccccc1)c1ccc2c3c(cccc13)CC2 | 98.5% and 94.1%
10 | Cc1ccc(/C=C2\COc3ccc(O)c(O)c3C2=O)cc1 | 24.8%
11 | CC1(Cc2ccccc2)CC2=C(C(=O)O1)C(c1ccccc1)NC(=O)N2 (configuration not stated) | 89.4%
12 | [Cu+].[NH-][C@H]1C[N-]C(=O)[C@H]([C@H]2CCN=C(N)N2)[N-]C(=O)/C(=C\NC(N)=O)[N-]C(=O)[C@H](CNC(=O)C[C@@H](N)CCCN)[N-]C(=O)[C@H](CO)[N-]C1=O | 103%
